We go through 9 compounds from PubChem BioAssay (NCI).

About 83,000 compounds went through this panel and 20% of them were active in at least one assay; those are over-represented in the sample as a whole.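 Growth was measured after 48 h exposure to one concentration of compound in 96-well plates. Values under 10 count as active.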 Values without a mark were called inactive. Activity calls are given as the source filed them.

In this assay the test system is MDA-MB-468 breast. Nature of the assay: NCI-60 one-dose screen, 48 h (100 = growth as untreated, 0 = no growth, -100 = all killed). To be noted: 10 µM unless noted.
Turning to `CCN(CC)CCSCCN(CC)CC`, the growth was 93.4%. With `O=S(=O)(O)c1cnccn1` the figure was 105%. As for `C[C@]12CCC(=O)C=C1CCC1C2[C@@H](O)C[C@@]2(C)C1CC[C@]2(O)C(=O)COC(=O)CCC(=O)O` (some centres undefined), the figure is 109%; as for `CN(C)c1ccc(/C=N/NC(=O)CSc2nc3sc4c(c3c(=O)n2-c2ccccc2)CCCCC4)cc1`, 26.2%; as for `NC(=S)N/N=C/c1ccc(OC(=O)COc2ccccc2)cn1`, 29.7%. With `CN(C)CCCn1c(=O)c2ccccc2c2cnc3[nH]ccc3c21` the figure was -9.4% (active); with `COCCOCCCl`, 102%. In the case of `COc1cc(C)cc2oc3oc(=N)c(C(=O)c4ccccc4)cc3c(=O)c12`, the growth is 108%. With `C[C@]12CC[C@@H]3c4ccc(O)cc4CC[C@H]3[C@@H]1CC[C@@H]2NS(=O)(=O)c1ccc(C(F)(F)F)cc1` the figure was 53%.
